Assay results reported in ChEMBL document CHEMBL1157539, “Thousands of chemical starting points for antimalarial lead identification” (Nature, 2010).

Experiments:
Format in all cases: functional
Plasmodium falciparum [1] = experiment: GSK_TCMDC: Inhibition of Plasmodium falciparum 3D7 in whole red blood cells, using parasite LDH activity as an index of growth. Test compounds present at 2uM
Plasmodium falciparum [2] = experiment: GSK_TCMDC: Inhibition of Plasmodium falciparum Dd2 in whole red blood cells, using parasite LDH activity as an index of growth. Test compounds present at 2uM
HepG2 = experiment: GSK_TCMDC: Percent inhibition of human HepG2 cell line. Test compounds present at 10uM.

Structure (SMILES) | Inhibition (Plasmodium falciparum [1]) | Inhibition (Plasmodium falciparum [2]) | Inhibition (HepG2)
CCN1CCC(NCc2ccc(-c3ccc(Cl)s3)cc2)CC1 | 96% | 23% | 42%
Cl.O=C(Nc1ccc2c(c1)CCNCC2)c1ccc(-c2ccc(Cl)cc2)cc1 | 96% | 38% | 71%
Cc1cccc2nc(-c3ccc(-c4cccc(CN5CCCC(O)C5)c4)s3)[nH]c12.O=C(O)C(F)(F)F (stereo not drawn) | 95% | 18% | 13%
Cc1ccc(Cn2cnc3cc(C(=O)Nc4ccc(-c5ccc(CN(C)C)cc5)cc4)ccc3c2=O)o1 | 82% | 12% | 43%
CCOc1cc(C(=O)Nc2ccc3nc(N(CC)CC)cc(C)c3c2)cc(OCC)c1OCC | 98% | 9% | 16%
CC(C)(C)NCc1cc(Nc2ccnc3cc(Cl)ccc23)ccc1F | 100% | 100% | 21%
CCOc1ccc2c(=NN=Cc3c4ccccc4cc4ccccc34)cc(C)[nH]c2c1 | 90% | 94% | 0%
CC(=O)Nc1cc(C(=O)Nc2ccc(C3=NCCN3)cc2)ccc1C(=O)Nc1ccc(C2=NCCN2)cc1.Cl | 96% | 92% | 12%
CN(C)CC(=O)NCC(NCCCNc1cc(=O)c2ccccc2[nH]1)c1cc(Br)cc(Br)c1 (stereo not drawn) | 98% | 2% | 6%
CCOc1cc(C(=O)NCC2CCN(CC3CCCCC3)CC2)ccc1-c1nc2cc(Cl)ccc2[nH]1 | 98% | 59% | 14%
CCOC(=O)c1nc(-c2ccc(Cl)cc2)[nH]c1NC(=S)NCCCN1CCOCC1 | 92% | 33% | 22%
COc1ccccc1C1CCN(C2CCC(NC(=O)/C=C/c3ccc4c(c3)OC(F)(F)O4)CC2)CC1 (stereo not drawn) | 98% | 31% | 52%
COC(=O)c1cccc(CN(CCC(O)(C(F)(F)F)C(F)(F)F)C(=O)CC2CCCC2)c1 | 98% | 53% | 0%
CN1CCN(C(C(=O)NCc2cc(Cl)cc(Cl)c2)c2ccc(NC(=O)Nc3ccccc3)cc2)CC1.O=C(O)C(F)(F)F (stereo not drawn) | 98% | 43% | 23%
O=C(CCCCCNC(=O)c1ccc(O)c(-c2cccc(C(F)(F)F)c2)c1)NCCN1CCCCC1 | 99% | 0% | 0%
CC(C)Oc1cc2c(cc1NS(=O)(=O)c1ccc(-c3ccc(Cl)cc3)cc1F)CCN(C)CC2.Cl | 88% | 2% | 29%

Structure (SMILES) | Inhibition (Plasmodium falciparum [1]) | Inhibition (Plasmodium falciparum [2]) | Inhibition (HepG2)
Cc1nc(NC(=N)N)nc2cc3c(cc12)CCC3.Cl | 90% | 58% | 17%
CN1CCC(NCc2ccc(-c3ccc(S(=O)(=O)NC4CCC4)s3)cc2)CC1.O=C(O)C(F)(F)F | 92% | 31% | 31%
COc1ccc2c(NN=Cc3ccc(N(C)C)cc3)ccnc2c1 | 100% | 100% | 12%
Cc1onc(-c2ccccc2)c1-c1nc(NCCC(c2ccccc2)c2ccccc2)no1 | 100% | 78% | 0%
O=C(Nc1cccc(C(F)(F)F)c1)Nc1nc2ccc([N+](=O)[O-])cc2s1 | 100% | 76% | 81%
CCC1(CC)N=C(N)N=C(N)C1c1ccc(Cl)c(Cl)c1.Cl (stereo not drawn) | 98% | 20% | 0%
CCC(C)NS(=O)(=O)c1ccc2nc(Nc3ccc(C)c(Cl)c3)n([C@H](C)C(C)(C)C)c2c1 (stereo partly drawn) | 98% | 100% | 8%
COc1ccc2nccc(N3CCC(NCCNS(=O)(=O)c4ccc5c(c4)NC(=O)CS5)C3)c2n1.Cl (stereo not drawn) | 97% | 18% | 12%
Cl.Clc1cccnc1N1CCN(c2ncccc2Cl)CC1 | 97% | 0% | 2%
CCCCNc1nc(NCCCC)c2c(C)c(Cc3ccccc3)c(NCCCC)nc2n1.Cl | 95% | 84% | 69%
Cc1ccc(O)cc1Nc1ccnc2cc(-c3csc(CNCCN4CCOCC4)n3)ccc12 | 100% | 99% | 6%
Cn1nccc1C(=O)NCCNCc1ccc(-c2ccc(-c3nc4ccccc4[nH]3)s2)cc1.O=C(O)C(F)(F)F | 100% | 97% | 23%
CCC[C@@H]([C@@H](CC(C)C)C(=O)N[C@@H](CCCCNC(=O)c1ccccn1)C(=O)Nc1nccs1)N(O)C=O | 100% | 100% | 0%
COC(=O)c1ccc(C2OC3(C(=O)c4ccccc4C3=O)C(OC)=C2Cl)cc1C(C)=O (stereo not drawn) | 99% | 85% | 0%
COc1cc(NCCCNC(=O)c2ccc(Cl)c(Cl)c2)nc2ccccc12 | 99% | 100% | 48%
